According to ChEMBL document CHEMBL2218924, “A broad activity screen in support of a chemogenomic map for kinase signalling research and drug discovery” (Biochem J, 2013):

Target: T1, Serine/threonine-protein kinase STK11 (Homo sapiens) (UniProt Q15831)
T1 sequence (whole entry): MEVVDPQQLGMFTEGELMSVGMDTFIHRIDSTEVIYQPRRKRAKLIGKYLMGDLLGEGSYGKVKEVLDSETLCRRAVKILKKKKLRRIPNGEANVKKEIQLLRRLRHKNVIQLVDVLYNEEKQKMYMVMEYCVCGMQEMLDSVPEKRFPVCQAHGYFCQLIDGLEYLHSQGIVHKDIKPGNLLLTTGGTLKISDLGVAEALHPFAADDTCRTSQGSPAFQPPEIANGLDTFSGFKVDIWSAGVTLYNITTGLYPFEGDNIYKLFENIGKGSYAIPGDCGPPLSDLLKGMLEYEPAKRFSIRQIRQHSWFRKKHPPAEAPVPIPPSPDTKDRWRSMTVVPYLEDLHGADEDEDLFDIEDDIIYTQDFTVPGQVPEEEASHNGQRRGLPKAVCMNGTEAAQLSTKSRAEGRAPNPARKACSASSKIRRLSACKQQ
Conditions: at 10 µM

SMILES	residual activity [%]
NC(=O)c1ccc2[nH]c(-c3ccc(Oc4ccc(Cl)cc4)cc3)nc2c1	94
Cc1nc(-c2ccccc2)c(-c2ccncc2)o1	100
CCOc1cc2ncnc(Nc3cccc(Br)c3)c2cc1OCC	94
CC(C)n1cnc2/c(=N/c3cccc(Cl)c3)nc(NCCO)[nH]c21	81
Nc1nc(Nc2ccc(S(N)(=O)=O)cc2)nn1C(=S)Nc1c(F)cccc1F	41
Cc1ccc(S(=O)(=O)/C=C/C#N)cc1	100
Ic1cccc(CSc2nnc(-c3ccncc3)o2)c1	94
O=C1NC(=O)c2c1c1c3ccccc3[nH]c1c1[nH]c3cc(Br)ccc3c21	100
O=C1NC(=O)/C(=C\c2ccc3nccnc3c2)S1	78
CCN(CC)CCCCN1c2ccccc2Oc2ccc(Cl)cc21	94
COc1cccc(-c2cc(=O)c3ccccc3o2)c1N	100
O=C1c2ccccc2-[n+]2ccc3c([nH]c4ccccc43)c21	97
Oc1ccc(-c2nc(-c3ccc(F)cc3)c(-c3ccncc3)[nH]2)cc1	99
Cc1nc2cc3nc(-c4cccs4)cnc3cc2n1C	107
COc1ccc(C(=O)Nc2sc3c(c2C(N)=O)CCCC3)cc1OC	105
Cn1cc(/C=C2\C(=O)Nc3ccc(S(N)(=O)=O)cc32)c2ccccc21	100
Nc1ccc2ncnc(NCCc3ccc(Oc4ccccc4)cc3)c2c1	94
CO[C@H]1C[C@@H]2CC[C@@H](C)[C@@](O)(O2)C(=O)C(=O)N2CCCC[C@H]2C(=O)O[C@H]([C@H](C)C[C@@H]2CC[C@@H](O)[C@H](OC)C2)CC(=O)[C@H](C)/C=C(\C)[C@@H](O)[C@@H](OC)C(=O)[C@H](C)C[C@H](C)/C=C/C=C/C=C/1C	99

SMILES	residual activity [%]
CCC(=O)Nc1ccc2ncnc(Nc3cccc(Br)c3)c2c1	96
O=C(Nc1cccc(Nc2cc(Nc3cccc(C(F)(F)F)c3)ncn2)c1)C1CC1	96
O=[N+]([O-])c1ccc(-c2nc(-c3ccc(F)cc3)c(-c3ccncc3)[nH]2)cc1	99
O=c1c2ccccc2[nH]c(=S)n1CCN1CCC(=C(c2ccc(F)cc2)c2ccc(F)cc2)CC1	128
COc1cc2ncnc(Nc3ccc(NC(=O)c4ccccc4)cc3)c2cc1OC	109
COc1ccc(OC)c2c(=S)c3ccccc3[nH]c12	95
O=C(O)c1ccc2c3c1cccc3c(=O)n1c3ccccc3nc21	95
Cn1cnc2cc3c(Nc4cccc(Br)c4)ncnc3cc21	99
COc1ccc(S(=O)(=O)N(CCO)c2ccccc2CN(C)C/C=C/c2ccc(Cl)cc2)cc1	93
CNc1cc2c(Nc3cccc(Br)c3)ncnc2cn1	95
COc1cc2ncnc(N3CCN(C(=O)Nc4ccc(Oc5ccccc5)cc4)CC3)c2cc1OC	89
O=C(Nc1cccc(Nc2nccc(Nc3cccc(C(F)(F)F)c3)n2)c1)C1CC1	94
c1ccc(-c2n[nH]cc2-c2ccnc3ccccc23)nc1	94
O=c1cc(-c2cccc3c2Sc2ccccc2S3)oc(N2CCOCC2)c1	99
O=Nc1c(-c2c(O)[nH]c3ccccc23)[nH]c2ccccc12	44
Nc1n[nH]c2nnc(-c3c(-c4ccccc4)nn4ccccc34)cc12	94
CC(=O)O/N=C1\C(=C2\C(=O)Nc3cc(Br)ccc32)Nc2ccccc21	92

Target: Serine/threonine-protein kinase 10 (Homo sapiens) (UniProt O94804)
Conditions: at 1 µM

Sequence of Serine/threonine-protein kinase 10 (Homo sapiens) (O94804 whole entry, looked up): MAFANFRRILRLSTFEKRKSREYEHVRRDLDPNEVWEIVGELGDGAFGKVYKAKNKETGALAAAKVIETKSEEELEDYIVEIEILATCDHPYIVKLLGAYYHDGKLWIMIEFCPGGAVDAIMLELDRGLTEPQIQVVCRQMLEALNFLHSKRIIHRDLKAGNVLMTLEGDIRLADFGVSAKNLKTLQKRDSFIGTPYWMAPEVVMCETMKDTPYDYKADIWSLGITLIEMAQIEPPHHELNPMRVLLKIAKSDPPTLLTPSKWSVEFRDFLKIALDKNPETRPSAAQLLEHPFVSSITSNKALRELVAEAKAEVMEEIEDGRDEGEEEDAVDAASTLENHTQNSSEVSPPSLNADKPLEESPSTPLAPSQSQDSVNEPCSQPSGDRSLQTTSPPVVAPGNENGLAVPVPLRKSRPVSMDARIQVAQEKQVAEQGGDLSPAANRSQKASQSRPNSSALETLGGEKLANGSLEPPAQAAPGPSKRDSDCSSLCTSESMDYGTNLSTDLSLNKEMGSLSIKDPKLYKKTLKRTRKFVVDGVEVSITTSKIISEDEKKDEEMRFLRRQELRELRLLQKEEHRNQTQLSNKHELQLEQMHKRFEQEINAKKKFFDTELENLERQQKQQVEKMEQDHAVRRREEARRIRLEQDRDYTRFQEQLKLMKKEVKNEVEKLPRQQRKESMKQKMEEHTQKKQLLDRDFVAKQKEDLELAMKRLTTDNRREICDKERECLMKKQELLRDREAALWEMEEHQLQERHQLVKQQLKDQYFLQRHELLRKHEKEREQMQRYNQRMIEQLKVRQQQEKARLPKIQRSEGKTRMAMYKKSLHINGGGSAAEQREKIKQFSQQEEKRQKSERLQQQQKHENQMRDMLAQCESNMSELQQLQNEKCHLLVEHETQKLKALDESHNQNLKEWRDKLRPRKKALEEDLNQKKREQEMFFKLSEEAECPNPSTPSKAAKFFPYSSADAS

SMILES	residual activity [%]
NC(=O)c1ccc2[nH]c(-c3ccc(Oc4ccc(Cl)cc4)cc3)nc2c1	83
Cc1nc(-c2ccccc2)c(-c2ccncc2)o1	119
CCOc1cc2ncnc(Nc3cccc(Br)c3)c2cc1OCC	23
CC(C)n1cnc2/c(=N/c3cccc(Cl)c3)nc(NCCO)[nH]c21	89
Nc1nc(Nc2ccc(S(N)(=O)=O)cc2)nn1C(=S)Nc1c(F)cccc1F	0
Cc1ccc(S(=O)(=O)/C=C/C#N)cc1	109
Ic1cccc(CSc2nnc(-c3ccncc3)o2)c1	104
O=C1NC(=O)c2c1c1c3ccccc3[nH]c1c1[nH]c3cc(Br)ccc3c21	98
O=C1NC(=O)/C(=C\c2ccc3nccnc3c2)S1	71
CCN(CC)CCCCN1c2ccccc2Oc2ccc(Cl)cc21	110
COc1cccc(-c2cc(=O)c3ccccc3o2)c1N	114
O=C1c2ccccc2-[n+]2ccc3c([nH]c4ccccc43)c21	94
Oc1ccc(-c2nc(-c3ccc(F)cc3)c(-c3ccncc3)[nH]2)cc1	92
Cc1nc2cc3nc(-c4cccs4)cnc3cc2n1C	107
COc1ccc(C(=O)Nc2sc3c(c2C(N)=O)CCCC3)cc1OC	100
Cn1cc(/C=C2\C(=O)Nc3ccc(S(N)(=O)=O)cc32)c2ccccc21	45
Nc1ccc2ncnc(NCCc3ccc(Oc4ccccc4)cc3)c2c1	92
CO[C@H]1C[C@@H]2CC[C@@H](C)[C@@](O)(O2)C(=O)C(=O)N2CCCC[C@H]2C(=O)O[C@H]([C@H](C)C[C@@H]2CC[C@@H](O)[C@H](OC)C2)CC(=O)[C@H](C)/C=C(\C)[C@@H](O)[C@@H](OC)C(=O)[C@H](C)C[C@H](C)/C=C/C=C/C=C/1C	85

SMILES	residual activity [%]
CCC(=O)Nc1ccc2ncnc(Nc3cccc(Br)c3)c2c1	50
O=C(Nc1cccc(Nc2cc(Nc3cccc(C(F)(F)F)c3)ncn2)c1)C1CC1	92
O=[N+]([O-])c1ccc(-c2nc(-c3ccc(F)cc3)c(-c3ccncc3)[nH]2)cc1	114
O=c1c2ccccc2[nH]c(=S)n1CCN1CCC(=C(c2ccc(F)cc2)c2ccc(F)cc2)CC1	107
COc1cc2ncnc(Nc3ccc(NC(=O)c4ccccc4)cc3)c2cc1OC	71
COc1ccc(OC)c2c(=S)c3ccccc3[nH]c12	94
O=C(O)c1ccc2c3c1cccc3c(=O)n1c3ccccc3nc21	60
Cn1cnc2cc3c(Nc4cccc(Br)c4)ncnc3cc21	31
COc1ccc(S(=O)(=O)N(CCO)c2ccccc2CN(C)C/C=C/c2ccc(Cl)cc2)cc1	107
CNc1cc2c(Nc3cccc(Br)c3)ncnc2cn1	27
COc1cc2ncnc(N3CCN(C(=O)Nc4ccc(Oc5ccccc5)cc4)CC3)c2cc1OC	90
O=C(Nc1cccc(Nc2nccc(Nc3cccc(C(F)(F)F)c3)n2)c1)C1CC1	66
c1ccc(-c2n[nH]cc2-c2ccnc3ccccc23)nc1	90
O=c1cc(-c2cccc3c2Sc2ccccc2S3)oc(N2CCOCC2)c1	98
O=Nc1c(-c2c(O)[nH]c3ccccc23)[nH]c2ccccc12	66
Nc1n[nH]c2nnc(-c3c(-c4ccccc4)nn4ccccc34)cc12	80
CC(=O)O/N=C1\C(=C2\C(=O)Nc3cc(Br)ccc32)Nc2ccccc21	53
